TDP1 block: TDP1 (human) enzyme inhibition; Potency, µM (top dose mostly 130 µM), inactives show at the top dose activity change, negative = inhibition, most hits filed as inhibitors; 350,000 tested, 0.28% active; recombinant TDP1, AlphaScreen DNA substrate cleavage; also: potency is read from the fitted curve at half-maximal effect; % is scaled to controls: 0 for no effect and ±100 for the full control effect; nearly all actives have a fitted effect of over 40% in size
Target sequence (Q9NUW8 whole entry, looked up): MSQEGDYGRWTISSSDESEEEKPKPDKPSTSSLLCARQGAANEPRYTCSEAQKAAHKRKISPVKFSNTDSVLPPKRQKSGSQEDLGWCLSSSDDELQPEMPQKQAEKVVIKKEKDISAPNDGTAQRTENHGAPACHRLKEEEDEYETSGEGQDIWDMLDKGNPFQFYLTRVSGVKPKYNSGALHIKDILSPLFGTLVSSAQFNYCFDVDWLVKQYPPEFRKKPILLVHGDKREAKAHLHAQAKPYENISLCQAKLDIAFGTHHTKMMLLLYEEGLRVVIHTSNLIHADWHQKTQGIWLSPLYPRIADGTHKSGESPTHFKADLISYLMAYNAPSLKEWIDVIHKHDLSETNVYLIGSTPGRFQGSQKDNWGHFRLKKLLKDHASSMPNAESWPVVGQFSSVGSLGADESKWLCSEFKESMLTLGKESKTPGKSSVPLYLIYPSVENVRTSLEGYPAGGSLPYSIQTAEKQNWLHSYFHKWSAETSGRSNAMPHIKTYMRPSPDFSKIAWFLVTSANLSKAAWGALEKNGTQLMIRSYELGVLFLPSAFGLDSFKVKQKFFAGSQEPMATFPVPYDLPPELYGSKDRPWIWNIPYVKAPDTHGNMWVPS
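Compounds were preincubated with Tdp1 (1 nM final) for 15 min at room temperature before substrate (15 nM final) started a 5 min reaction; beads (10 ug/ml final) were then added for 10 min before AlphaScreen detection.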
HepG2 viability: counter-screen for TGF-b inhibitors: cytotoxicity in HepG2 cells; AID 588856; Potency, µM (series often up to 46.1 µM), for inactives: at the top dose activity change, negative = cytotoxicity, actives largely listed as cytotoxic; 410,000 tested, 0.76% active; HepG2 CAGA-GFP viability, ATP luminescence, 18 h; also: potency is read from the fitted curve at half-maximal effect
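CellTiter-Glo luminescence gave cytotoxicity after 18 hours at 37 degrees C. The cells were HepG2 CAGA-GFP in 1% FBS DMEM, stimulated with 500 pg/mL TGF-beta after compound addition. %Activity was normalised to no-cell wells (complete cell-killing) and DMSO (no toxicity), and curves were fitted and classified.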
TGFb inhibitor: TGF-b pathway inhibition; HepG2 CAGA-GFP TGF-b/SMAD3 reporter, GFP fluorescence, 18 h; TGF-beta stimulated, 500 pg/mL final; Potency, µM (titrated, usually from 46.1 µM), for inactives: at the top dose activity, negative = inhibition, usual class: inhibitors; 410,000 tested, 1.2% active; also: potency is read from the fitted curve at half-maximal effect; % is scaled to controls: 0 for no effect and ±100 for the full control effect; nearly all actives have a fitted effect of over 65% in size
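Smad-responsive CAGA-GFP expression was quantified in HEPG2 cells exposed to compounds and 500 pg/mL final TGF-beta for 18 h at 37 degrees C; unstimulated wells defined full inhibition.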
DT40 TDP1 CPT: DT40-hTDP1 cell growth loss with CPT; chicken DT40 Tdp1-/-;hTDP1 cells + 20 nM CPT, ATP luminescence, 48 h; 420,000 tested, 12% active; AID 686979; Potency, µM (series often up to 46.2 µM), for inactives: at the top dose activity change, negative = growth inhibition, usual class: inhibitors; also: potency is read from the fitted curve at half-maximal effect; % is scaled to controls: 0 for no effect and ±100 for the full control effect; nearly all actives have a fitted effect of over 55% in size
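Chicken DT40 Tdp1-/- cells stably complemented with human TDP1 were seeded at 400 cells/well in medium containing 20 nM camptothecin, exposed to pin-transferred compounds, and grown at 37 °C for at least 48 hr. Viability was read as ATP luminescence.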
DT40 TDP1 no CPT: qHTS for Inhibitors of human tyrosyl-DNA phosphodiesterase 1 (TDP1): qHTS in cells in absence of CPT; 420,000 tested, 15% active; DT40 Tdp1-/- hTDP1 cells, no CPT, ATP luminescence, 48 h; Potency, µM (doses to about 46.2 µM), for inactives: at the highest dose activity change, negative = growth inhibition, hits mostly inhibitors; also: potency is read from the fitted curve at half-maximal effect; % is scaled to controls: 0 for no effect and ±100 for the full control effect; nearly all actives have a fitted effect of over 55% in size
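Readout: luminescence from CellTiter-Glo after 30 min in the dark at RT. Cells: DT40 Tdp1-/- with stable hTDP1, 400/well. Exposure: compounds alone, ≥48 hr, 37 °C.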
IL1B secr inh: inhibitors of inflammasome signaling (IL-1 beta secretion); THP-1 LPS/ATP IL-1B secretion, AlphaLISA, 16 h; hits give low values; activity change, % at 57.5 µM; 360,000 tested, 4.7% active; AID 743279; in the data active = activity change below about -50%; inconclusive = mostly about -30% to -49%; also: % is scaled to controls: 0 for no effect and ±100 for the full control effect
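Secreted IL-1B measured by AlphaLISA bead assay after 16 h compound exposure of THP-1 cells; compounds (final up to 57.5 uM) added 1 h before LPS (250 ng/mL) and ATP (1.25 mM) stimulation; lower signal means less secretion.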
The depositor's hits bear a star; ? = inconclusive; nt = no result shown; [ ] = dose if it differs, or a comment. Rows were chosen to be rich in hits. Some 18% of all compounds tested hit in one or more screens of this group. Unless noted, calls follow the shape of the dose curve; as a rule, active = well fitted curve in the direction sought with a large enough effect; inconclusive = small, poorly fitted or top-dose-only effect, or another doubt; inactive = no such curve, though single readings can be large; an effect the other way counts as inactive or inconclusive.

SMILES | TDP1 block | HepG2 viability | TGFb inhibitor | DT40 TDP1 CPT | DT40 TDP1 no CPT | IL1B secr inh
O=C1NC(Cc2ccc(O)cc2)c2nc3cc(Cl)ccc3c(=O)n2-c2cc(Cl)ccc21 (configuration not stated) | nt | -26.5% | ? | ? | ? | -70.5*
S=C(Nc1ccccc1)Nc1ccc(Cl)cn1 | -8.3% | 9.3% | ? | 23.1µM* | 5.8µM* | 0.0
O=C(NNC(=O)c1ccc(Br)s1)c1cccc(Cl)c1 | 0.7% | -23.0% | 1.5% | -7.9% | ? | -15.8
Cc1ccccc1NC(=O)c1c(C)oc2ccc(O)c(CN3CCCCCC3)c12 | 3.7% | -38.2% | ? | 23.1µM* | 20.6µM* | nt
COC(=O)C1=C[C@@H](C(=O)OC)C2C3=C(C(=O)[C@@]2(C)NC(=O)c2ccccc2)[C@H](C)n2c(=O)n(-c4ccccc4)c(=O)n2[C@@H]3C1 (some centres not stated) | 8.5% | -25.6% | -7.9% | nt | nt | nt
Cc1ccc(S(=O)(=O)C(CNC(=O)C(=O)NCCc2ccc(Cl)cc2)c2ccco2)cc1 (configuration not stated) | 5.2% | 1.2% | 15.1% | -13.4% | ? | nt
O=S(=O)(c1ccc(Cl)s1)N1CCN(Cc2ccccc2)CC1 | -1.1% | 8.9% | -12.1% | ? | 16.4µM* | 19.6
O=S(=O)(c1ccc(F)cc1)c1snnc1-c1ccccc1 | -1.6% | -29.0% | ? | 4.11µM* | 2.91µM* | -99.9*
CC(=O)c1ccc(NC(=O)C2CCCN(S(=O)(=O)c3ccc(Br)s3)C2)cc1 (configuration not stated) | -5.0% | 7.1% | 7.6% | -4.6% | -6.0% | nt
Cc1cc(C)nc(/N=C(\N)Nc2ccc(S(=O)(=O)O)cc2)n1 | 0.0% | -15.3% | -8.6% | 0.1% | 7.5% | 33.6
Cc1cccc(CS(=O)(=O)c2ncc(CO)n2C)c1 | nt | -16.7% | -0.2% | -5.7% | -17.1% | -4.6
CC(C)(C)OC(=O)CC1(C#N)c2ccccc2C(Br)=CN1C(=O)c1ccccc1 (configuration not stated) | 1.0% | 0.9% | -19.0% | ? | 16.4µM* | -5.8
Cc1ccc2c(C)c(C(=O)N(Cc3ccccc3)C3CCS(=O)(=O)C3)oc2c1 (configuration not stated) | -10.0% | -3.5% | 9.4% | -4.1% | -25.8% | -18.1
CCc1nc2c(OCc3ccc(C(F)(F)F)cc3)cccn2c1N(C)C(=O)c1ccc(OC)cc1 | nt | -40.4% | ? | 10.3µM* | 13µM* | -80.6*
Oc1cccc(C2c3[nH]c4ccccc4c3CCN2Cc2ccc3c(c2)CCO3)c1 (configuration not stated) | 10.8% | -52.3% | ? | ? | 20.6µM* | -93.1*
COc1ccccc1Nc1c2c(nc3ccc(N)cc13)CCCC2 | 10.3% | -37.4% | ? | 16.4µM* | 20.6µM* | -12.0
CCOc1ccc(NC(=S)NNc2ccnc3cc(Cl)ccc23)cc1 | 4.9% | -14.1% | ? | ? | 13µM* | -88.9*
COc1cccc(NC(=O)C(c2ccccc2)N2CCCC2)c1 (configuration not stated) | 2.3% | 19.7% | 0.0% | -0.8% | 0.6% | -12.9
CCC1CCCCN1C(=O)Cn1c(=O)n(CCCCCC(=O)NCc2ccc(F)cc2)c(=O)c2sccc21 (configuration not stated) | 0.0% | -20.3% | -12.4% | ? | ? | nt
COc1cccc(NC(=O)CCNS(=O)(=O)c2ccc3c(c2)CC(C)N3C(=O)C2CC2)c1 (configuration not stated) | 1.6% | -5.9% | 5.8% | ? | -24.2% | 33.0
COc1ccc(-c2c3c(nc4sc(C(=O)Nc5ccc(Cl)cc5)c(N)c24)CC(C)(C)CC3=O)cc1 | nt | -2.5% | -2.0% | 16.4µM* | 8.2µM* | nt
Cc1ccc(S(=O)(=O)NC(=O)Nc2ccc(OC(F)F)cc2)cc1 | 6.8% | 46.0% | 31.9% | 12.8% | 3.7% | 1.4

Screening results deposited in PubChem by National Center for Advancing Translational Sciences (NCATS).
